Tests used:
Experiment in all cases: DAPPL (digital affinity profiling via proximity ligation, sequencing); 10 mM Tris-HCl pH 7.5, 50 mM NaCl, 1 mM DTT, 4% glycerol, room temperature, 30 min; GST-TFs on glutathione beads, 16-mer random dsDNA library, 0.1% formaldehyde crosslink after washing; high values mean tight binding
[1] = target: T1, FLI1 (Homo sapiens, UniProt Q01543 1-452); details: protein: recombinant; tags: N-terminal GST; dsDNA, one strand shown
T1 sequence: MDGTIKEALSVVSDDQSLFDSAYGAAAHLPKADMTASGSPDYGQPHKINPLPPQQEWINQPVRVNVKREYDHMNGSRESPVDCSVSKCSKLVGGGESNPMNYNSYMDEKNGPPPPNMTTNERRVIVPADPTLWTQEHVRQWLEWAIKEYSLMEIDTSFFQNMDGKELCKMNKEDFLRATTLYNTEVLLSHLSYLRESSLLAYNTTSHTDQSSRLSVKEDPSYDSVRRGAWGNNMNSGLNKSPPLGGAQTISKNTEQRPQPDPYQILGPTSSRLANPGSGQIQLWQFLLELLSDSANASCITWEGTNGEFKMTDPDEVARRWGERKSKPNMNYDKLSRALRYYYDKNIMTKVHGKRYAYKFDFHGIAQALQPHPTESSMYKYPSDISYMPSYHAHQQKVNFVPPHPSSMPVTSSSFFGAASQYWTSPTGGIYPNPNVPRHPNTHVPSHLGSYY
Method in brief: (§1)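 Yeast served to express human transcription factors as GST fusions, which were then captured on glutathione beads and labelled with DNA barcodes. Pooled with a tag-only sample, they were incubated with 200 nmole of a 16-mer random double-stranded DNA library for 30 min at room temperature in Tris/NaCl/DTT/glycerol buffer, washed, crosslinked with 0.1% formaldehyde, ligated by proximity, amplified by PCR and sequenced. Dividing each hexamer's read frequency for a factor by its frequency for the tag-only sample gives the binding signal.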

[2] = target: T2, ELK1 (Homo sapiens, UniProt P19419 1-428); details: protein: recombinant; tags: N-terminal GST; dsDNA, one strand shown
T2 sequence: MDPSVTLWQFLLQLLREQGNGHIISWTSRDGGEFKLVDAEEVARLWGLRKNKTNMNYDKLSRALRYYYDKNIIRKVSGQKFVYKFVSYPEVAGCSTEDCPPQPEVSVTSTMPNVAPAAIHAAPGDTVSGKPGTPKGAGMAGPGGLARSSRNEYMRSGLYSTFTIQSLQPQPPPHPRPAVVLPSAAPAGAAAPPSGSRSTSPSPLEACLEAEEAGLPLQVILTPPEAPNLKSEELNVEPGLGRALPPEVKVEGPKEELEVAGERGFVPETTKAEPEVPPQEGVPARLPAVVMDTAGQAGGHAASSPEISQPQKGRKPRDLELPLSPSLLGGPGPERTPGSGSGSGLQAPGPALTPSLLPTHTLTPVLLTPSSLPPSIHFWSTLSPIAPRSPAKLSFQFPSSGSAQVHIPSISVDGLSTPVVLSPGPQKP
Method in brief: as §1

[3] = target: T3, GABPA (Homo sapiens, UniProt Q06546 1-454); details: protein: recombinant; tags: N-terminal GST; dsDNA, one strand shown
T3 sequence: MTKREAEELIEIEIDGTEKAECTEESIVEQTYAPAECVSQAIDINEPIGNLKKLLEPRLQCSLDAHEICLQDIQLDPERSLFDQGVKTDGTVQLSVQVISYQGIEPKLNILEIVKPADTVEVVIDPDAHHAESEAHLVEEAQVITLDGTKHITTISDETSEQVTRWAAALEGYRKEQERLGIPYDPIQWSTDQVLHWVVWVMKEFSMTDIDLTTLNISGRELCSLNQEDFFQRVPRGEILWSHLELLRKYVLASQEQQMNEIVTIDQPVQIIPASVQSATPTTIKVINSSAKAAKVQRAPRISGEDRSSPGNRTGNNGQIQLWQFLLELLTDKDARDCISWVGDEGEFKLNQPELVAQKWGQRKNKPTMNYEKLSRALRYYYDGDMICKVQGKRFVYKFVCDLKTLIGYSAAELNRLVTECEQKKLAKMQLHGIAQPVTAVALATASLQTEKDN
Method in brief: as §1

[4] = target: T4, ERG (Homo sapiens, UniProt P11308 1-479); details: protein: recombinant; tags: N-terminal GST; dsDNA, one strand shown
T4 sequence: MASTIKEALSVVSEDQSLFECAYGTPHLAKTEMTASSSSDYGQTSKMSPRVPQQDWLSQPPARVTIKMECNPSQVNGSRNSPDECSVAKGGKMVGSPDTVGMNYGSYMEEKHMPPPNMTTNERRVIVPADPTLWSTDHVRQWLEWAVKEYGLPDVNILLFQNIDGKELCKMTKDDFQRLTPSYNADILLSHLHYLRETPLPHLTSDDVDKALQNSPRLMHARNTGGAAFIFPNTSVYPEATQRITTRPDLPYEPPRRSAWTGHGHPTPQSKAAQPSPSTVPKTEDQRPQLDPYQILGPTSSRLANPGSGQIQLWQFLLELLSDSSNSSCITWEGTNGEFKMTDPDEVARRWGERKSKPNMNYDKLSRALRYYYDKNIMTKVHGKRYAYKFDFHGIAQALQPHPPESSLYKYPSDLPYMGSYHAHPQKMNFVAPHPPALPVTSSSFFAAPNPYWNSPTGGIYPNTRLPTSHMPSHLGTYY
Method in brief: as §1

[5] = target: ELF1 (Homo sapiens, UniProt P32519 1-619); details: protein: recombinant; tags: N-terminal GST; dsDNA, one strand shown
Chain of ELF1 (P32519 whole entry): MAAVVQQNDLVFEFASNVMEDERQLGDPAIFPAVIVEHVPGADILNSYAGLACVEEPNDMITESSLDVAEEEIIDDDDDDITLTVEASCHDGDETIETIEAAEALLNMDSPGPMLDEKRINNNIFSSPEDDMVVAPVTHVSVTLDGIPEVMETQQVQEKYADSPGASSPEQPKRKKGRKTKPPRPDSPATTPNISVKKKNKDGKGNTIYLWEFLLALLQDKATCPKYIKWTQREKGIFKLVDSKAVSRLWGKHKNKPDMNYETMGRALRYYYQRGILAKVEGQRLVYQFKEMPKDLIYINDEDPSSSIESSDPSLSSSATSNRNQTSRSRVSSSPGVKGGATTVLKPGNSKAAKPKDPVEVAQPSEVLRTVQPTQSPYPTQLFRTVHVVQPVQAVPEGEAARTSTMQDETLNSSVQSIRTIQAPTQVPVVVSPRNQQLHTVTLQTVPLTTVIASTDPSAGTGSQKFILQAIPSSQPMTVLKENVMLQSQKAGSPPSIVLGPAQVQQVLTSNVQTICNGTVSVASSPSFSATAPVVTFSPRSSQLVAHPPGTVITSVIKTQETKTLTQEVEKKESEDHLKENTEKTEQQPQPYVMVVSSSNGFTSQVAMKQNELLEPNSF
Method in brief: as §1

[6] = target: T5, EHF (Homo sapiens, UniProt Q9NZC4 1-300); details: protein: recombinant; tags: N-terminal GST; dsDNA, one strand shown
T5 sequence: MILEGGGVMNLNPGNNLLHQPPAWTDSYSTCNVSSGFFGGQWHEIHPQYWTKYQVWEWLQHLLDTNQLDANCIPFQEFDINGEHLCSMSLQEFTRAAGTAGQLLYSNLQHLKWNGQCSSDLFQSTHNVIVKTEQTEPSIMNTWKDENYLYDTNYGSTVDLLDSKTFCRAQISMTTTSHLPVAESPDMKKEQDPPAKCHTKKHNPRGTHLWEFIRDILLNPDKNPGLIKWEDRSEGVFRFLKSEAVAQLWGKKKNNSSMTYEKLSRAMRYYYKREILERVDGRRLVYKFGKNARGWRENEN
Method in brief: as §1

[7] = target: SPI1 (Homo sapiens, UniProt P17947 1-270); details: protein: recombinant; tags: N-terminal GST; dsDNA, one strand shown
Method in brief: as §1

[8] = target: SPIB (Homo sapiens, UniProt Q01892 1-262); details: protein: recombinant; tags: N-terminal GST; dsDNA, one strand shown
Chain of SPIB (Q01892 whole entry): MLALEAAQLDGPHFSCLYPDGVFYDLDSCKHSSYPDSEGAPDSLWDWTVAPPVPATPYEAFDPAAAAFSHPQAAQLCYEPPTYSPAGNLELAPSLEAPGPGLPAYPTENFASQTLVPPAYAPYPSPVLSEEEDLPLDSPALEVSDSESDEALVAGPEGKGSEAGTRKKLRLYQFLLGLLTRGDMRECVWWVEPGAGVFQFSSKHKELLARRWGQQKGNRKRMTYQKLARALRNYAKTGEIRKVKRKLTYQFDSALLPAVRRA
Method in brief: as §1

[9] = target: T6, ELK3 (Homo sapiens, UniProt P41970 1-407); details: protein: recombinant; tags: N-terminal GST; dsDNA, one strand shown
T6 sequence: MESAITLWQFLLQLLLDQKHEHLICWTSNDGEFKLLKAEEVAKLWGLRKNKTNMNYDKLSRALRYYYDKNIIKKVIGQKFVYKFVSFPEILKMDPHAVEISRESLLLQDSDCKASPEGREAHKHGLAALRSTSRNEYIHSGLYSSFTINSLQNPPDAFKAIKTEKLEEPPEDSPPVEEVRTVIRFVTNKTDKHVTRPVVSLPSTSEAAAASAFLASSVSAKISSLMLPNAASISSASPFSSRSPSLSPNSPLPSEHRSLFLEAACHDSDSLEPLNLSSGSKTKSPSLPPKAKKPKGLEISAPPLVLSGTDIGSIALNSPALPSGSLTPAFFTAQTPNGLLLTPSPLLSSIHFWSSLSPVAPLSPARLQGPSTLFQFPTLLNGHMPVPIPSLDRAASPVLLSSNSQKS
Method in brief: as §1

[10] = target: T7, FEV (Homo sapiens, UniProt Q99581 1-238); details: protein: recombinant; tags: N-terminal GST; dsDNA, one strand shown
T7 sequence: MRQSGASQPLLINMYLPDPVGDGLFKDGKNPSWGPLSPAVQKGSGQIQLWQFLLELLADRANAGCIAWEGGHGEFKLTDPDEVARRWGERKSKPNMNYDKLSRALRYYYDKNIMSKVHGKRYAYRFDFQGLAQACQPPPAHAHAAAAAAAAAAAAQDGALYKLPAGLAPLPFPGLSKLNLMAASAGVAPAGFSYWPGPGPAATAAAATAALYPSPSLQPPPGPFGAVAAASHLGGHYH
Method in brief: as §1

[11] = target: ETV5 (Homo sapiens, UniProt P41161 1-510); details: protein: recombinant; tags: N-terminal GST; dsDNA, one strand shown
Chain of ETV5 (P41161 whole entry): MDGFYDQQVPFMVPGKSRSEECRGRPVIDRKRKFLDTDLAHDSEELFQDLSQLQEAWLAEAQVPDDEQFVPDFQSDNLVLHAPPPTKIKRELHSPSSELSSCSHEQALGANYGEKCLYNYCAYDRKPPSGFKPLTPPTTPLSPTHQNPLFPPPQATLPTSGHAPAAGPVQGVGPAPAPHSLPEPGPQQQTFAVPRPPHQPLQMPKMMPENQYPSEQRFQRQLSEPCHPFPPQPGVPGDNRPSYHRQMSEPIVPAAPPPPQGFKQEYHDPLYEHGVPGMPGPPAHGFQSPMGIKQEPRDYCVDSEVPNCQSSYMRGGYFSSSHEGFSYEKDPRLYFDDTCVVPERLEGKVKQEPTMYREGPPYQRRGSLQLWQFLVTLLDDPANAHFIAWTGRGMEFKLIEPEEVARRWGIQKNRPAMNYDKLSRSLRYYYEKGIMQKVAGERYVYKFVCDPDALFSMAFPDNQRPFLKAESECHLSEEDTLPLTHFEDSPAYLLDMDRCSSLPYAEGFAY
Method in brief: as §1

[12] = target: HSF1 (Homo sapiens, UniProt Q00613 1-529); details: protein: recombinant; tags: N-terminal GST; chain copies: 3; dsDNA, one strand shown
Chain of HSF1 (Q00613 whole entry): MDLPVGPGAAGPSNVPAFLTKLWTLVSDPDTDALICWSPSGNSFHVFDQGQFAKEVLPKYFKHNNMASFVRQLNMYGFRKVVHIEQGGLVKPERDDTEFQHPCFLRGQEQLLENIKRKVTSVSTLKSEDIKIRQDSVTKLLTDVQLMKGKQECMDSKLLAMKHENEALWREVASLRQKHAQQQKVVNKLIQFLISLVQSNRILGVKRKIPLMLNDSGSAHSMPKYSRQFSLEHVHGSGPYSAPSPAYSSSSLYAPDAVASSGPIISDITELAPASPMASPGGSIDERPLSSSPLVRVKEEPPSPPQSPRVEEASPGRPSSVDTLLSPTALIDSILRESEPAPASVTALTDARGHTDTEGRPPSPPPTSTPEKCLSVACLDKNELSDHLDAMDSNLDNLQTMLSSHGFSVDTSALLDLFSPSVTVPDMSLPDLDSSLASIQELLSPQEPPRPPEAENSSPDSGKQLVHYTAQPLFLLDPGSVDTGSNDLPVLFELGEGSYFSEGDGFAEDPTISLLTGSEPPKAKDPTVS
Method in brief: as §1

[13] = target: T8, SPIC (Homo sapiens, UniProt Q8N5J4 1-248); details: protein: recombinant; tags: N-terminal GST; dsDNA, one strand shown
T8 sequence: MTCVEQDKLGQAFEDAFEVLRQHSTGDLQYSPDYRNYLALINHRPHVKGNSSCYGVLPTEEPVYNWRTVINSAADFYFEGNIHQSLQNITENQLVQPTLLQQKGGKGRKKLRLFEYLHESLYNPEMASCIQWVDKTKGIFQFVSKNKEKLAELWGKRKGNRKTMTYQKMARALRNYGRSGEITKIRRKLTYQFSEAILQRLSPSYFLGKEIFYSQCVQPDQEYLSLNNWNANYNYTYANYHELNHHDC
Method in brief: as §1

[14] = target: ELF4 (Homo sapiens, UniProt Q99607 1-663); details: protein: recombinant; tags: N-terminal GST; dsDNA, one strand shown
Chain of ELF4 (Q99607 whole entry): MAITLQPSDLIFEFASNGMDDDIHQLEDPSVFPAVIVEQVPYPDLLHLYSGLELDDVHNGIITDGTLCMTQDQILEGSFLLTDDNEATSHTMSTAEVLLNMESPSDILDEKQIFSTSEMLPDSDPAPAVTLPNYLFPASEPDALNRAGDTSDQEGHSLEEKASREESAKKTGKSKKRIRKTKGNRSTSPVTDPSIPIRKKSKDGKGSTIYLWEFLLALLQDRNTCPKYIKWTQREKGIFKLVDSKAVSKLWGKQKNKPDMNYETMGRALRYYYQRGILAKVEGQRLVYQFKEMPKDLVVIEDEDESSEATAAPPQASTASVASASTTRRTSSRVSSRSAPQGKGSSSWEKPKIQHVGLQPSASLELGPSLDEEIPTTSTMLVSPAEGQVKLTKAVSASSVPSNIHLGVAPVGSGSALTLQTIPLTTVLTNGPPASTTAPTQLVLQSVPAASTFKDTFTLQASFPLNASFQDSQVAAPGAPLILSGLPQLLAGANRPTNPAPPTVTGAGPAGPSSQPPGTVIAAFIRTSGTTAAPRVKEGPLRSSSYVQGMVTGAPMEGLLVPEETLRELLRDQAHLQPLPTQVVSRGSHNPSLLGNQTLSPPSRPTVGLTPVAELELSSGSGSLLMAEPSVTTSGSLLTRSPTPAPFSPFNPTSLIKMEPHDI
Method in brief: as §1

[15] = target: T9, ELK4 (Homo sapiens, UniProt P28324-2 1-405); details: protein: recombinant; tags: N-terminal GST; dsDNA, one strand shown
T9 sequence: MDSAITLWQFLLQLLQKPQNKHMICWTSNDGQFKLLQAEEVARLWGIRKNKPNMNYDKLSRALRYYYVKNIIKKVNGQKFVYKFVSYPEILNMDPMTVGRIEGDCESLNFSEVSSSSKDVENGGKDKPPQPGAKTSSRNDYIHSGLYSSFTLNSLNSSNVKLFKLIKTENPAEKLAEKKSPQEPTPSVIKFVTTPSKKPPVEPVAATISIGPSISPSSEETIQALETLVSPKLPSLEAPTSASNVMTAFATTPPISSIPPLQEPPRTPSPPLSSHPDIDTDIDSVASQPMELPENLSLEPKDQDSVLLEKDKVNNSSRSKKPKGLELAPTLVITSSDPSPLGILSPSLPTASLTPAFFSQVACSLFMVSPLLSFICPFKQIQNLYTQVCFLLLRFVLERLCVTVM
Method in brief: as §1

[16] = target: T10, ETV2 (Homo sapiens, UniProt O00321 1-342); details: protein: recombinant; tags: N-terminal GST; dsDNA, one strand shown
T10 sequence: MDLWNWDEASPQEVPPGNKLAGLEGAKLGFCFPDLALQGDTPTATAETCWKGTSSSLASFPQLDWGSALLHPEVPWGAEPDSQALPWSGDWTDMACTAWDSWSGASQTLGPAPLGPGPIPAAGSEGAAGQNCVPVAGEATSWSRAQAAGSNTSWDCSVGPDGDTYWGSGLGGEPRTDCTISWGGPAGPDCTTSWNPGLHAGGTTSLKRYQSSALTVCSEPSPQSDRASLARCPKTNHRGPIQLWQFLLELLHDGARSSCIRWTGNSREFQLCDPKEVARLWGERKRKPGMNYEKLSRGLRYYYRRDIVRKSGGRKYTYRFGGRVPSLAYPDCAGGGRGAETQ
Method in brief: as §1

[17] = target: T11, ELF3 (Homo sapiens, UniProt P78545 1-371); details: protein: recombinant; tags: N-terminal GST; dsDNA, one strand shown
T11 sequence: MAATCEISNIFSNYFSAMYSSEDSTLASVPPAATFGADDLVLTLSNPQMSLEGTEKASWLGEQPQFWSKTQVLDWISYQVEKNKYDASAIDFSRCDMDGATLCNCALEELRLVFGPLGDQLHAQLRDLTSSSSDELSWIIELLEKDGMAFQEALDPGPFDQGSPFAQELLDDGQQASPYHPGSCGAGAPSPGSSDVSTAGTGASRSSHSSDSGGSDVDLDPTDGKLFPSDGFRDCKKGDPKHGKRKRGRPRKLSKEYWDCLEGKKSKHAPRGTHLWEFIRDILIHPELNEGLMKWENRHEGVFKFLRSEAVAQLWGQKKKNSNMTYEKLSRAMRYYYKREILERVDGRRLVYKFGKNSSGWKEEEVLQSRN
Method in brief: as §1

[18] = target: CRX (Homo sapiens, UniProt O43186 1-299); details: protein: recombinant; tags: N-terminal GST; dsDNA, one strand shown
Chain of CRX (O43186 whole entry): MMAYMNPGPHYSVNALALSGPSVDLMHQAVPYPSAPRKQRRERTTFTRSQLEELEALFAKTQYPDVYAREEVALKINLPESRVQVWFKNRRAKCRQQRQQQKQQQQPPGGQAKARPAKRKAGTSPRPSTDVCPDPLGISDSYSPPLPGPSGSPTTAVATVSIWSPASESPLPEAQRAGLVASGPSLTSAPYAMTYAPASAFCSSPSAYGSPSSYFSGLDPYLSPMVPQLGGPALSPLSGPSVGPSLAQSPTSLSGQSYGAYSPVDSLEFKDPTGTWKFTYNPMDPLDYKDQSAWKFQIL
Method in brief: as §1

[19] = target: ETV1 (Homo sapiens, UniProt P50549 1-477); details: protein: recombinant; tags: N-terminal GST; dsDNA, one strand shown
Chain of ETV1 (P50549 whole entry): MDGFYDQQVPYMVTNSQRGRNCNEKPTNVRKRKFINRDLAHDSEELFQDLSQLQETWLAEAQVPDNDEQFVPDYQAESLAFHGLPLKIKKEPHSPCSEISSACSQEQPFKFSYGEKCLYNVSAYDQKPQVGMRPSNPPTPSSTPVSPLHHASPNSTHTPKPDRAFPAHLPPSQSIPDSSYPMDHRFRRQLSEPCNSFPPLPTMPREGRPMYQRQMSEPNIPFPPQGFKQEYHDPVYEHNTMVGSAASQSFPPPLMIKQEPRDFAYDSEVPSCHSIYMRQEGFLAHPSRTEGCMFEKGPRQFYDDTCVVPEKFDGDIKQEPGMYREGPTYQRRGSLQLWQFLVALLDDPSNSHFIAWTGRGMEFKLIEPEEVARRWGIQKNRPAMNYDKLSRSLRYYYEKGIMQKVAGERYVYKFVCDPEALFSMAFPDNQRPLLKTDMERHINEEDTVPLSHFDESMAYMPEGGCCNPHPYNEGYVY
Method in brief: as §1

ACTTGC was tested, and the binding signal [1] was 1.46 fold enrichment (6-mer frequency, TF over GST control), the binding signal [2] was 1.48 fold enrichment (6-mer frequency, TF over GST control) and the binding signal [3] was 1.42 fold enrichment (6-mer frequency, TF over GST control). For the same sequence, the binding signal [4] was 1.41 fold enrichment (6-mer frequency, TF over GST control), the binding signal [5] was 1.37 fold enrichment (6-mer frequency, TF over GST control) and the binding signal [6] was 1.52 fold enrichment (6-mer frequency, TF over GST control). The binding signal [7] was 1.54 fold enrichment (6-mer frequency, TF over GST control), the binding signal [8] was 1.35 fold enrichment (6-mer frequency, TF over GST control) and the binding signal [9] was 1.35 fold enrichment (6-mer frequency, TF over GST control). For the same sequence, the binding signal [10] was 1.4 fold enrichment (6-mer frequency, TF over GST control), the binding signal [11] was 1.49 fold enrichment (6-mer frequency, TF over GST control) and the binding signal [12] was 1.25 fold enrichment (6-mer frequency, TF over GST control). For the same sequence, the binding signal [13] was 1.36 fold enrichment (6-mer frequency, TF over GST control), the binding signal [14] was 1.47 fold enrichment (6-mer frequency, TF over GST control) and the binding signal [15] was 1.44 fold enrichment (6-mer frequency, TF over GST control). The binding signal [16] was 1.36 fold enrichment (6-mer frequency, TF over GST control), the binding signal [17] was 1.79 fold enrichment (6-mer frequency, TF over GST control) and the binding signal [18] was 1.12 fold enrichment (6-mer frequency, TF over GST control). For the same sequence, the binding signal [19] was 1.37 fold enrichment (6-mer frequency, TF over GST control).

From publication PMC7862700, “An all-to-all approach to the identification of sequence-specific readers for epigenetic DNA modifications on cytosine”
